Sampled rows, rich in hits. Any-hit rate of the full collection: about 3.2%.
VDR inhibitor = blocks the human vitamin D receptor; P11473; VDR-SRC2-3 peptide fluorescence polarization, 2 h; Potency, µM, without a hit: max response, negative = inhibition, usual class: inhibitors; hit rate 0.93% among 400,000; AID 504847; note: potency is the fitted concentration of half-maximal effect
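Signal is fluorescence polarization, reporting how far test compounds block the interaction of VDR with the SRC2-3 coregulator peptide after a 2 h room-temperature incubation.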
PLK1 PBD inh = PLK1 (human) polo-box domain binding inhibition. Potency, µM, inactives show max response, negative = inhibition, actives largely listed as inhibitors. AID 720504. Plk1 PBD binding of FITC phosphopeptide, fluorescence polarization. hit rate 2.8% among 360,000; note: potency is the fitted concentration of half-maximal effect; series mostly up to about 57 µM; nearly all actives have a fitted effect of over 65% in size
USP1-UAF1 inh = USP1/UAF1 (human) deubiquitinase inhibition | Potency, µM (titrated, usually from 57.1 µM), without a hit: top-dose activity change, negative = inhibition, usual class: inhibitors | hit rate 0.23% among 390,000 | recombinant USP1/UAF1, Ub-Rhodamine cleavage fluorescence; note: potency is the fitted concentration of half-maximal effect; nearly all actives have a fitted effect of over 60% in size
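In this screen, compounds sit with the deubiquitinase complex (1nM) for 15 min at room temperature before Ub-Rho is added at 150nM final. Fluorescence rise is then followed for 6 reads every 60 seconds.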
FBPA coupling cs = coupling enzyme interference in Giardia aldolase counter-screen; coupling enzyme system counterscreen, AmpLite Red fluorescence; activity change, negative = inhibition, % at 58.2 µM, hits read low; AID 2472; hit rate 0.67% among 290,000; in the data active = activity change below about -30%
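Counterscreen lacking aldolase: glyceraldehyde-3-phosphate coupling-enzyme reagent preincubated 10 min at RT with compound (at 57.5 uM final), then substrate/coupling system with AmpLite Red added; fluorescence read at 525/598 nm after 20 min RT.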
GALK inhibitor = blocks human galactokinase activity. Purified GALK, Kinase-Glo residual ATP luminescence. Potency, µM (highest dose often 57.5 µM), inactives show top-dose activity change, negative = inhibition, most hits filed as inhibitors. hit rate 0.007% among 270,000; note: potency is the fitted concentration of half-maximal effect
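GALK at 5 nM final was combined with compound, 35 uM ATP and 100 uM galactose in HEPES pH8.0 with MgCl2 and DTT. The reaction ran one hour at room temperature before luminescent ATP detection.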
USP2a block = blocks human ubiquitin-specific protease USP2a; O75604; USP2 core, Ub-CHOP2 coupled fluorogenic reporter, 485/531; Potency, µM (series often up to 38.3 µM), inactives show at the top dose activity change, negative = inhibition, most hits filed as inhibitors; hit rate 0.01% among 330,000; AID 463254;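 note: potency is the fitted concentration of half-maximal effect; plate controls were DMSO wells for no effect and full inhibition by NEM control for full effect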
Target sequence (O75604 whole entry, looked up): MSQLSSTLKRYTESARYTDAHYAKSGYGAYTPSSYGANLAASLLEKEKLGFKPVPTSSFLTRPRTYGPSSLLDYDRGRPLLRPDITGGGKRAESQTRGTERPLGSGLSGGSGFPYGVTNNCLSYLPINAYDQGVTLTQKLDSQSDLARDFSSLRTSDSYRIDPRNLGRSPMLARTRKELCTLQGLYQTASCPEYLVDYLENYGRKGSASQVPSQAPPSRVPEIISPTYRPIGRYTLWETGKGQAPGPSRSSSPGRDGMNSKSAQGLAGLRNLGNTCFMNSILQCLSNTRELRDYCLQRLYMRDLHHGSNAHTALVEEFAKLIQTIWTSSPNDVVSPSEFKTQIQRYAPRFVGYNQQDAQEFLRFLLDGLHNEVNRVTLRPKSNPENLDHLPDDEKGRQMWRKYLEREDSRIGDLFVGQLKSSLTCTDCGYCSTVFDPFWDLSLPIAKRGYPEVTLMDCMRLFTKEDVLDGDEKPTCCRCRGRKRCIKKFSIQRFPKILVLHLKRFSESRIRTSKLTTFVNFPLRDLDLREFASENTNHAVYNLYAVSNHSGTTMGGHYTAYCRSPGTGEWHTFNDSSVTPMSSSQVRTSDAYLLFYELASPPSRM
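Cell-free coupled assay: 10nM USP2 core preincubated 30min RT with compound in Tris-HCl pH 8.0/CaCl2/CHAPS buffer, then 25nM Ub-CHOP2 and 25nM reporter substrate; fluorescence (Ex 485/Em 531) read after 60min RT, normalized to NEM inhibition, concentration-response curves fitted.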
The depositor's hits bear a star; ? = inconclusive; / = not tested or not shown. Unless noted, calls come from the whole dose curve; as a rule, active = well fitted curve in the direction sought with a large enough effect; inconclusive = small, poorly fitted or top-dose-only effect, or another doubt; inactive = no such curve, though single readings can be large; an effect the other way counts as inactive or inconclusive. Unless noted, % is set by controls: 0 for no effect and ±100 for the full control effect.

SMILES	VDR inhibitor	PLK1 PBD inh	USP1-UAF1 inh	FBPA coupling cs	GALK inhibitor	USP2a block
O=C(O)CCN1C(=O)/C(=C\c2ccncc2)SC1=S	-7%	0%	-23%	-1	1%	-1%
CC(C)(C)OC(=O)C[C@H]1C/C=C\C[C@@H](CC(=O)NCCO)C(=O)N2CCC[C@H]2COC1=O	-22%	-11%	-15%	/	/	3%
Cc1c(C(=O)NC(C)C)oc2c1-c1[nH]ncc1CC2	-3%	-10%	-14%	-39*	-2%	-5%
O=C1/C(=C/c2ccccc2[N+](=O)[O-])COc2ccccc21	22µM*	?	-7%	-3	-4%	10%
N#Cc1cc2c([nH]c1=S)CCCCCC2	-7%	27µM*	7%	11	-1%	1%
COc1ccc(C(=O)NCCSc2ccccc2)cc1OC	35µM*	3.4µM*	-2%	0	4%	2%
Fc1ccccc1NC(=S)NCCc1ccc(Cl)cc1	-5%	-10%	-28%	/	-3%	3%
CCOC(=O)c1c[nH]c(=S)n(-c2ccccc2)c1=O	-9%	3%	-30%	/	/	0%
C=CCN1C(=O)c2ccc(C(=O)OCC(=O)N(C)C3CCCCC3)cc2C1=O	-14%	-9%	-9%	-2	-2%	1%
O=C(NCc1ccc(OC(F)(F)F)cc1)c1cccc2c1C(=O)c1ccc(N3CCCCC3)cc1S2(=O)=O	1%	8%	25µM*	/	/	5%
CN(Cc1ccco1)c1ccnc(-c2cccc(NS(C)(=O)=O)c2)n1	?	/	/	-1	/	/
N=c1nc(-c2ccccc2)n(-c2ccccc2)s1	13µM*	/	/	/	/	/
Cc1ccc(C)c(OCC(=O)Nc2ccccc2C(=O)NC2CC2)c1	89µM*	3%	-25%	/	3%	4%
COC(=O)C1=C(C)N(Cc2ccccc2)C(=O)N[C@H]1c1cccc(C(F)(F)F)c1	-23%	-11%	-15%	0	0%	5%
CC(C)(C)c1cc(C(=O)NC2CC2)n(Cc2ccc(F)cc2)n1	9%	-21%	-14%	-1	/	-2%
CC(CCc1ccccc1)NC(=O)CN1CCc2ccccc2C1 (stereo unspecified)	-16%	27µM*	-4%	0	-1%	8%
COc1ccc2cc(S(=O)(=O)c3ccccc3F)c(=O)oc2c1	-8%	/	-15%	/	/	/
O=C(O)COc1ccccc1/C=N/NC(=O)CNC(=O)c1ccc(F)cc1	?	8.4µM*	-21%	3	/	2%
COc1ccc(C(=O)/C=C/C(=O)N(CC(=O)NC2CCCCC2)Cc2ccccc2OC)c(O)c1	?	?	-22%	2	-2%	2%
CCCCNC(=O)CSc1cc(=O)n(C)c2ccccc12	-2%	27µM*	-20%	-3	-2%	0%
COc1cc2ccnc(Cc3cccc(OC)c3OC)c2cc1OC	-14%	27µM*	-18%	-2	1%	0%
COc1cccc(-n2nnnc2SCC(=O)Nc2ccc(NC(C)=O)cc2)c1	-18%	24µM*	-6%	0	-2%	1%
Clc1ccc(SCCCCN2CCOCC2)cc1	-9%	1%	-18%	1	3%	2%
COc1ccc(-c2cnnc(N/N=C/c3ccc(C)o3)n2)cc1	45µM*	6µM*	-17%	6	5%	-1%
C=CCNC(=O)c1ccc(CN2CCC(Cc3ccccc3)CC2)cc1	-8%	1%	-18%	-1	-1%	0%
SMILES	VDR inhibitor	PLK1 PBD inh	USP1-UAF1 inh	FBPA coupling cs	GALK inhibitor	USP2a block
Cc1occc1C(=O)N/N=C/C=C\c1ccccc1[N+](=O)[O-]	-22%	?	-7%	0	8%	1%
O=C(C1CCC(CNc2nc(=S)[nH]c3ccccc23)CC1)N1CCN(c2ccc(F)cc2)CC1 (stereo unspecified)	8%	21µM*	-4%	0	-4%	9%
O=C(CSc1ncnc2scc(-c3ccccc3)c12)N1CCN(c2ccccc2F)CC1	-13%	-6%	-17%	-1	2%	2%
O=C(NCc1ccccc1)NC1(C(=O)N2CCN(c3ncccn3)CC2)CCCCC1	-2%	27µM*	-1%	5	1%	1%
CCCCN(C(=O)c1ccc(-c2ccc(Cl)cc2)o1)c1c(N)n(CCCC)c(=O)[nH]c1=O	71µM*	-20%	5%	/	/	3%
CC(Sc1ccccc1)C(=O)N1CCN(S(=O)(=O)c2cccc(Br)c2)CC1 (stereo unspecified)	-9%	-4%	-21%	2	0%	2%
O=c1oc(-c2cccs2)nc2sc3c(c12)CCCC3	3%	-7%	5%	-1	3%	5%
CC(=O)N1c2ccc(S(=O)(=O)NCCC(=O)Nc3ccc(OC(F)(F)F)cc3)cc2CC1C (stereo unspecified)	?	6.7µM*	-26%	-1	10%	1%
CN1CCN(NC(=O)c2ccccc2F)CC1	1%	-3%	-13%	2	4%	1%
COCCCNCCCCOc1ccc(Br)cc1C	-20%	-11%	-19%	-2	4%	-1%
Cc1c(NC(=O)Nc2cccc(Cl)c2)c(=O)n(-c2ccccc2)n1C	3%	-2%	-13%	2	2%	0%
CCOC(=O)c1c(NC(=O)c2cc(-c3ccccc3OC)on2)sc(C)c1C	79µM*	/	-1%	/	/	/
O=C(O)CCN1C(=O)/C(=C\c2ccc(-c3nc4ccccc4s3)o2)SC1=S	-9%	8.4µM*	?	-5	-1%	0%
COc1ccc(/C=C/C(=O)CC(O)(c2ccccc2)C(F)(F)F)cc1 (stereo unspecified)	35µM*	-6%	-26%	-3	-6%	-3%
O=C(CN1CCN(S(=O)(=O)c2ccc(Br)s2)CC1)NCC1CCCCC1	/	-5%	-2%	/	/	/
C#CCOCCOCCOCCNc1nc(N2CCN(C(=O)CCCCCCCCCCNC(=O)[C@H]([C@@H](C)CC)n3cc(CCCCCN)nn3)CC2)nc(N2CCN(C(=O)CCCCCCCCCCNC(=O)[C@H](CCCCN)n3cc(CCCC(=O)O)nn3)CC2)n1	0%	2%	-15%	/	/	10µM*
Cc1nc(N2CCc3ccccc3C2)[nH]c(=O)c1CCC(C)C	5%	-1%	-5%	2	2%	2%

Source: PubChem (National Center for Advancing Translational Sciences (NCATS))
